Screening data from PubChem BioAssay.
MCF10A rereplic – A quantitative high throughput screen for small molecules that induce DNA re-replication in MCF 10a normal breast cells. MCF 10A DNA re-replication, Hoechst nuclear intensity, 48 h. Potency, µM (top dose mostly 46.1 µM), inactives show at the highest dose activity, positive = re-replication, hits mostly activators. hit rate 2.9% among 350,000; also: potency is read from the fitted curve at half-maximal effect; % of control where 0% means no effect; nearly all actives have a fitted effect of over 50% in size
IL1B secr inh – qHTS for Inhibitors of Inflammasome Signaling: IL-1-beta AlphaLISA Primary Screen | THP-1 LPS/ATP IL-1B secretion, AlphaLISA, 16 h; stronger effect = lower value | activity change, % at 57.5 µM | hit rate 4.7% among 360,000 | AID 743279, 2014; in the data active = activity change below about -50%; inconclusive = mostly about -30% to -49%; also: % is scaled to controls: 0 for no effect and ±100 for the full control effect
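Secreted IL-1B measured by AlphaLISA bead assay after 16 h compound exposure of THP-1 cells; compounds (final up to 57.5 uM) added 1 h before LPS (250 ng/mL) and ATP (1.25 mM) stimulation; lower signal means less secretion.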
VP16 counter – VP16 counterscreen qHTS for inhibitors of ROR gamma transcriptional activity. AID 2546, 2010. Drosophila S2 Gal4-VP16 UAS-luciferase, luminescence, 20 h. Potency, µM (titrated, usually from 53.6 µM), without a hit: top-dose activity, negative = inhibition, most hits filed as inhibitors. hit rate 3.5% among 310,000;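 also: Gal4-VP16 expression switched on by copper sulfate through the metallothionein promoter; potency is read from the fitted curve at half-maximal effect; % is scaled to controls: 0 for no effect and ±100 for the full control effect; nearly all actives have a fitted effect of over 50% in size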
RORgamma inh – qHTS for inhibitors of ROR gamma transcriptional activity; Potency, µM (titrated, usually from 53.6 µM), inactives show at the top dose activity change, negative = inhibition, hits mostly inhibitors; hit rate 5.4% among 310,000; Nuclear receptor ROR-gamma (Mus musculus), P51450; Drosophila S2 Gal4-RORgamma UAS-luciferase reporter, 20 h; also: potency is read from the fitted curve at half-maximal effect; % is scaled to controls: 0 for no effect and ±100 for the full control effect; nearly all actives have a fitted effect of over 60% in size
Target sequence (P51450 whole entry, looked up, the tested form may be a part): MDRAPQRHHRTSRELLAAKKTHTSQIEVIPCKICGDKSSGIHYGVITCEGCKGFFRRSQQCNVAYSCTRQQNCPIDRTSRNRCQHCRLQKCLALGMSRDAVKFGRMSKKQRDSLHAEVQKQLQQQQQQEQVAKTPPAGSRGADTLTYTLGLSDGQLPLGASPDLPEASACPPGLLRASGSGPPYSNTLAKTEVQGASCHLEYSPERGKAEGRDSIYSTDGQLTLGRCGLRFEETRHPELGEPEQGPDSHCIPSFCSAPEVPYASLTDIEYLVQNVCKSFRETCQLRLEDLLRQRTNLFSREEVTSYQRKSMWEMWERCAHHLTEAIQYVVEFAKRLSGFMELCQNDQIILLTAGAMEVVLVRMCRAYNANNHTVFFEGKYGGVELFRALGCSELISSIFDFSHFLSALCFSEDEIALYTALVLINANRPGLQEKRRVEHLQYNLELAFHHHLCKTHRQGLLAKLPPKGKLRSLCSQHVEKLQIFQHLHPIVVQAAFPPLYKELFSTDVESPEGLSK
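Luminescence from a UAS-regulated Photinus luciferase reporter in stably transfected Drosophila Schneider cells is measured; decreased signal marks ROR gamma inhibition. Fusion expression is induced by 700 uM copper sulfate for 20 hr.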
SW480 rereplic – A quantitative high throughput screen for small molecules that induce DNA re-replication in SW480 colon adenocarcinoma cells | SW480 DNA re-replication, Hoechst DNA content imaging, 48 h | Potency, µM (highest dose often 46.1 µM), without a hit: top-dose re-replication activation, hits mostly activators | hit rate 1.8% among 340,000; also: potency is read from the fitted curve at half-maximal effect; % of control where 0% means no effect; nearly all actives have a fitted effect of over 55% in size
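250 cells/well; 23 nL cpd via pin tool; 48 hr, 37 C, 5% CO2; Hoechst 40 min; imager read of total nuclear intensity, ex 405/em 500-530 nm.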
Numbers without * were called inactive; i = inactive; ? = inconclusive; . = not tested or not shown; ! = repeats disagree; [ ] = dose if it differs, or a comment. Rows were chosen to be rich in hits. Some 11% of all compounds tested hit in one or more screens of this group. Unless noted, calls follow the shape of the dose curve; as a rule, active = well fitted curve in the direction sought with a large enough effect; inconclusive = small, poorly fitted or top-dose-only effect, or another doubt; inactive = no such curve, though single readings can be large; an effect the other way counts as inactive or inconclusive.

SMILES	MCF10A rereplic	IL1B secr inh	VP16 counter	RORgamma inh	SW480 rereplic
C[C@@H]1CC2[C@@H]3C[C@H](F)C4=CC(=O)C(Cl)=C[C@]4(C)[C@@]3(F)[C@H](O)C[C@]2(C)[C@@]1(O)C(=O)CO (stereo partly specified)	26%	.	9%	-4%	-2%
Cc1cc(/C=C(/C#N)c2nc3ccccc3[nH]2)c(C)n1-c1cccc([N+](=O)[O-])c1	3%	-62*	-16%	-33%	5%
Cc1nnc(N/N=C/c2ccco2)n1N	1%	16	13µM*	11µM*	-4%
O=C(NC1CCCCC1)c1cc2ccccc2cc1O	-2%	-3	-3%	26%	18µM*
COc1cc(/C=C/c2ccc3cccc(O)c3n2)cc(Br)c1OC	15µM*	?	5µM*	1.3µM*	?
CCOC(=O)C1CCN(C(=O)Cn2c(=O)c3cccn3c3cccnc32)CC1	8%	6	-1%	3%	16%
O=C(COc1ccccc1)N=C1SC2CS(=O)(=O)CC2N1c1cccc(F)c1 (stereo unspecified)	-1%	7	-6%	0%	18%
CCN1CCN(Cc2ccc(NC(=O)c3ccc(C)c(NC(=O)c4cncc(-c5cccs5)c4)c3)cc2C(F)(F)F)CC1	5.2µM*	-110*	.	.	?
CC1C(=O)N(Cc2cn(Cc3ccco3)nn2)CCS(=O)(=O)N1Cc1ccc(-c2cccc(N(C)C)c2)cc1 (stereo unspecified)	.	-18	.	.	.
CCN(CC)c1ccc(/C=C(\C#N)c2ccccn2)cc1	23µM*	?	7.1µM*	6.3µM*	15µM*
COc1ccc(C(=O)NC(=C(Cl)Cl)S(=O)(=O)c2ccc(C)cc2)cc1	10µM*	-95*	?	?	13µM*
O=S(=O)(Cc1ccccc1)N(O)c1ccccc1	?	-63*	-14%	16%	2%
Cc1ccc(-n2c(-c3ccc(Cl)cc3)n[nH]c2=S)c(C)c1	?	27	1.1µM*	1.4µM*	-19%
CCOC(=O)[C@@H](NC(=O)CC[C@H]1O[C@@H](n2cc(C)c(=O)[nH]c2=O)C[C@@H]1O)C(C)C	.	-5	.	.	.
c1ccc(C2=NN(c3ccccc3)CC2)cc1	21µM*	32	-26%	?	16µM*
Cc1cccc(-n2c(C)c(-c3ccccc3)[nH]c2=S)c1	-1%	-15	7.9µM*	1.1µM*	14%
CSCC[C@H](NC(=O)c1ccc(NC[C@@H](N)CS)cc1-c1ccccc1)C(=O)O	.	.	-5%	-3%	.
CCc1nc2ccc(C(=O)Nc3cccc(NS(C)(=O)=O)c3)cn2c1N(C)CCCc1ccccc1	.	-17	.	.	.
O=C(C1=C[C@@H](c2ccc(C(F)(F)F)cc2)C[C@@H](OCc2ccc(CO)cc2)O1)N1CCN(Cc2ccc3c(c2)OCO3)CC1	?	-70*	?	-32%	?
CCOC(=O)N/N=C/C(Cl)=C/c1ccccc1	0%	-53*	?	?	1%
C#CCOCCOCCOCCNc1nc(N2CCN(C(=O)C([C@@H](C)CC)n3cc(C(N)COC(=O)C(F)(F)F)nn3)CC2)nc(N2CCN(C(=O)C([C@@H](C)CC)n3cc(C(N)CC(C)C)nn3)CC2)n1 (stereo partly specified)	-10%	9	.	.	-12%
CCCCOC(=O)CSc1nc2ccccc2o1	-2%	.	-14%	-9%	-6%
CN(C)c1ccc(CNc2ccc3c(c2)ncn3C)cc1	24%	-59*	-4%	0%	?
O=C(c1ccc2c(=O)n(Cc3ccccc3)c(=S)[nH]c2c1)N1CCCC1	-22%	36	?	11µM*	-15%
Cc1cccc(NC(=S)NCC2CCCO2)c1 (stereo unspecified)	-4%	9	?	?	4%
SMILES	MCF10A rereplic	IL1B secr inh	VP16 counter	RORgamma inh	SW480 rereplic
COc1ccc(OCC(=O)Nc2cccc(-c3nc4ccccc4[nH]3)c2)cc1	22%	?	4%	7%	-1%
Cc1ccsc1C(=O)NNC(=S)NC1CCCCC1	0%	-4	11µM*	-39%	36%
Cc1oc(-c2ccc(-c3ccccc3)cc2)nc1CN(C)C1CCOC1 (stereo unspecified)	?	-20	?	14µM*	16µM*
O=C1C(=O)c2ccc(-c3ccccc3)cc2-c2ccccc21	?	-57*	3.5µM*	3.2µM*	5.8µM*
COc1ccc(S(=O)(=O)N2CCCCCC2)cc1C(=O)N(C)Cc1ccc(Cl)cc1Cl	2.1µM*	-56*	.	.	-24%
COc1cccc(S(=O)(=O)N(C)C[C@@H]2OCc3cn(nn3)CCCC(=O)N([C@H](C)CO)C[C@H]2C)c1	.	-12	.	.	.
Cc1ccc(/C=N/NC(=O)c2cc(C3CC3)nc3ccccc23)o1	5.8µM*	59	?	?	21µM*
CCOC(=O)c1c(C)c(C(=O)O)n(C)c1C	5%	8	2%	-22%	0%
CN1CCN(C(=O)CCN2C(=O)/C(=C\c3ccc(Cl)cc3)SC2=S)CC1	?	-22	8%	-20%	13%
CCOC(=O)C1=CN(Cc2cccc(F)c2)S(=O)(=O)NC1CCc1ccccc1 (stereo unspecified)	15µM*	?	.	.	52%
Cc1ccc(O)c2ncccc12	?	.	8.9µM*	5µM*	?
COc1cc(NC(=S)Nc2ccc(Br)cc2Cl)c(OC)cc1Cl	20%	-8	?	?	-5%
COc1ccccc1C(=O)NC(CCSC)C(=O)N1CCC(Cc2ccccc2)CC1 (stereo unspecified)	?	-60*	.	.	4%
CC1=C(C(=O)Nc2ccccn2)C(c2cccnc2)n2nnnc2N1 (stereo unspecified)	8.2µM*	4	-1%	7%	?
CCCCn1c(N)c(N(CCOC)C(=O)c2oc3c(Cl)cccc3c2C)c(=O)[nH]c1=O	.	-7	.	.	.
COc1ccccc1NC(=O)CSc1n[nH]c(-c2ccccn2)n1	17%	108	5µM*	6.3µM*	?
CCCNC(=O)c1cc(C2CCCN(C(=O)c3cc(F)ccc3C)C2)on1 (stereo unspecified)	.	19	.	.	.
CCN(CC)S(=O)(=O)c1ccc(Cl)c(NC(=S)NC(=O)C2CCCC2)c1	?	?	.	.	4.6µM*
Cc1ccc(C2C(C(=O)c3cc4ccccc4o3)=C(O)C(=O)N2c2cc(C)on2)cc1 (stereo unspecified)	9.2µM*	-5	?	?	?
CCCCC(=O)NC(c1ccc(OC)cc1)c1ccc2cccnc2c1O (stereo unspecified)	.	117	.	.	.
COc1ccc(NC(=O)c2ccc(COc3ccccc3Br)o2)cc1OC	12µM*	-14	-2%	?	5%
CCCC(=O)Nc1ccccc1Sc1ncnc2scc(-c3ccccc3)c12	?	-77*	-1%	4%	-10%
COc1ccc(-c2nc(CN3CCN(C(=O)c4ccco4)CC3)c(C)o2)c(F)c1	12%	9	22%	11%	5%
Cc1ccccc1OCC(=O)NCC(c1cccs1)N1CCOCC1 (stereo unspecified)	-5%	24	.	.	?
Nc1ccc(C23CC4CC(CC(CO)(C4)C2)C3)cc1	3%	-5	-14%	7%	-22%
